# Measured values: the supplement of paper PMC6522484
# Counter-ions that a name gives are not always drawn. ± gives the standard deviation of the averaged measurements.
# System: DLD1
# Assay: cell viability (CellTiter-Glo) relative to plate median (fraction of plate median); higher = more viable cells
# Details: 10 µM; treatment time 24 h; reporter: 7TFP
# Outline: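 Colorectal cancer cell lines stably transduced with lentiviral TCF/Wnt firefly luciferase reporters (7TFP or TCF4/Wnt) were seeded in 384-well plates. 24 h later they received kinase inhibitor library compounds at a final 10 µM for 24 h. Parallel plates were read for firefly luciferase or CellTiterGlo luminescence on a Tecan F500 reader. Each well's signal was normalised to the plate median (webcellHTS2, additive, no log transformation), and the mean of two independent replicates is reported.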
row,Structure (SMILES),cell viability
1,OCCn1cc(-c2ccc3c(c2)CC/C3=N\O)c(-c2ccncc2)n1,1.05 ± 0.15
2,Cn1cc(-c2ccc3ncc(Cc4ccc5ncccc5c4)n3n2)cn1,1.045 ± 0.0071
3,CNC(=O)c1cccc(-c2ccc3c(N4CCOC[C@@H]4C)nc(N4CCOC[C@@H]4C)nc3n2)c1,0.9035 ± 0.0064
4,CC(C)(C)Cn1c(N)nc2ccc(-c3[nH]c(C(C)(C)C)nc3-c3ccc(F)cc3)nc21,1.07 ± 0.12
5,C[C@]1(O)C[C@@H](c2nc(-c3ccc4ccc(-c5ccccc5)nc4c3)c3c(N)nccn32)C1 [Linsitinib (OSI-906)],0.876 ± 0.018
6,CCN(CC)CCNC(=O)c1c(C)[nH]c(/C=C2\C(=O)Nc3ccc(F)cc32)c1C [Sunitinib Malate (Sutent)],0.867 ± 0.1
7,COc1cc(Nc2ncc(F)c(Nc3ccc4c(n3)N(COP(=O)(O)O)C(=O)C(C)(C)O4)n2)cc(OC)c1OC,0.895 ± 0.046
8,Cc1cc(C(C)Nc2ccccc2)c2nc(N3CCOCC3)cc(=O)n2c1 (stereo not given),0.997 ± 0.13
9,Cn1cc(-c2ccc3nnc(Sc4ccc5ncccc5c4)n3n2)cn1,0.983 ± 0.016
10,N#Cc1c(O)c2c(-c3ccc(-c4ccccc4O)cc3)csc2[nH]c1=O,1.13 ± 0.014
11,C#Cc1cccc(Nc2ncnc3cc(OCCOC)c(OCCOC)cc23)c1 [Erlotinib HCl],1.035 ± 0.0071
12,N#CC(=C(/N)Sc1ccccc1N)/C(C#N)=C(\N)Sc1ccccc1N,1.08 ± 0.064
13,Nc1cccc(-c2cc3c(Oc4cccc(O)c4)ncnc3[nH]2)c1,1.17 ± 0.085
14,CCOc1cc2ncc(C#N)c(Nc3ccc(F)c(Cl)c3)c2cc1NC(=O)/C=C/CN(C)C [Pelitinib (EKB-569)],1.02
15,Cc1cc(Nc2cc(CN3CCOCC3)c3nc(C)c(Cc4ccc(Cl)cc4F)n3n2)n[nH]1,0.907 ± 0.096
16,"CC[C@H](CO)Nc1nc(NCc2ccccc2)c2ncn(C(C)C)c2n1 [Roscovitine (Seliciclib, CYC202)]",0.852 ± 0.065
17,CO[C@H]1C[C@@H]2CC[C@@H](C)[C@@](O)(O2)C(=O)C(=O)N2CCCC[C@H]2C(=O)O[C@H]([C@H](C)C[C@@H]2CC[C@@H](OP(C)(C)=O)[C@H](OC)C2)CC(=O)[C@H](C)/C=C(\C)[C@@H](O)[C@@H](OC)C(=O)[C@H](C)C[C@H](C)/C=C/C=C/C=C/1C [Deforolimus (Ridaforolimus)],0.979 ± 0.086
18,O=C1NC(=O)[C@@H](c2cn3c4c(cccc24)CCC3)[C@@H]1c1c[nH]c2ccccc12 [ARQ 197 (Tivantinib)],0.995 ± 0.18
19,COc1cccc2cc(-c3nc([C@H]4CC[C@H](C(=O)O)CC4)n4ncnc(N)c34)[nH]c12,1.03 ± 0.093
20,CO[C@H]1C[C@@H]2CC[C@@H](C)[C@@](O)(O2)C(=O)C(=O)N2CCCC[C@H]2C(=O)O[C@H]([C@H](C)C[C@@H]2CC[C@@H](OC(=O)C(C)(CO)CO)[C@H](OC)C2)CC(=O)[C@H](C)/C=C(\C)[C@@H](O)[C@@H](OC)C(=O)[C@H](C)C[C@H](C)/C=C/C=C/C=C/1C [Temsirolimus (Torisel)],1.135 ± 0.0071

row,Structure (SMILES),cell viability
1,CC(C)(O)CC(=O)NCCn1ccc2ncnc(Nc3ccc(Oc4cccc(C(F)(F)F)c4)c(Cl)c3)c21,1.04 ± 0.16
2,CCCS(=O)(=O)Nc1ccc(F)c(C(=O)c2c[nH]c3ncc(Cl)cc23)c1F,1.03 ± 0.08
3,O=C(O)c1ccc2c(c1)nc(Nc1cccc(Cl)c1)c1ccncc12 [cx-4945 (Silmitasertib)],1 ± 0.057
4,COc1cc2c(Oc3ccc(NC(=O)C4(C(=O)Nc5ccc(F)cc5)CC4)cc3F)ccnc2cc1OCCCN1CCOCC1,0.845 ± 0.044
5,CN(C)CCOc1ccc(-c2nc(-c3ccncc3)c(-c3ccc4c(c3)CC/C4=N\O)[nH]2)cc1,1.04 ± 0.071
6,COc1cc2nccc(Oc3ccc(NC(=O)C4(C(=O)Nc5ccc(F)cc5)CC4)cc3)c2cc1OC [XL-184 free base (Cabozantinib)],1 ± 0.08
7,CN1CC[C@H](c2c(O)cc(O)c3c(=O)cc(-c4ccccc4Cl)oc23)[C@H](O)C1 [Flavopiridol hydrochloride],1.27 ± 0.2
8,S=C(NCc1ccc2c(c1)OCO2)N1CCN(c2ncnc3c2oc2ccccc23)CC1 [Amuvatinib (MP-470)],0.997 ± 0.047
9,Cn1cnc(N)c2ncnc1-2 [3-Methyladenine],1.07 ± 0.078
10,Clc1ccc(Nc2nnc(Cc3ccncc3)c3ccccc23)cc1 [Vatalanib dihydrochloride (PTK787)],0.9675 ± 0.0021
11,O=c1cc(-c2cccc3c2Sc2ccccc2S3)oc(N2CCOCC2)c1,1.02 ± 0.1
12,CN1CCN(CCOc2cc(OC3CCOCC3)c3c(Nc4c(Cl)ccc5c4OCO5)ncnc3c2)CC1 [Saracatinib (AZD0530)],0.936 ± 0.048
13,CNC(=O)Nc1ccc(-c2nc(N3CC4CCC(C3)O4)c3cnn(C4CCC5(CC4)OCCO5)c3n2)cc1,0.902 ± 0.088
14,CO[C@H]1C[C@@H]2CC[C@@H](C)[C@@](O)(O2)C(=O)C(=O)N2CCCC[C@H]2C(=O)O[C@H]([C@H](C)C[C@@H]2CC[C@@H](OCCO)[C@H](OC)C2)CC(=O)[C@H](C)/C=C(\C)[C@@H](O)[C@@H](OC)C(=O)[C@H](C)C[C@H](C)/C=C/C=C/C=C/1C [Everolimus (RAD001)],1.04 ± 0.11
15,N#C/C(=C\c1ccc(O)c(O)c1)C(=O)NCc1ccccc1,0.874 ± 0.063
16,Cc1cc(CN2CCN(c3c(Br)cnc4nc(-c5ccc(N6CCN(C)CC6)cc5)[nH]c34)CC2)no1,1.09 ± 0.23
17,COc1cc2ncnc(Nc3cccc(Cl)c3)c2cc1OC [AG-1478 (Tyrphostin AG-1478)],0.949 ± 0.059
18,Cc1c(NC(=O)OC[C@@H]2COCCN2)cn2ncnc(Nc3ccc4c(cnn4Cc4cccc(F)c4)c3)c12,1.04
19,CCCS(=O)(=O)Nc1ccc(F)c(C(=O)c2c[nH]c3ncc(-c4ccc(Cl)cc4)cc23)c1F [Vemurafenib (PLX4032)],1.19 ± 0.13
20,COc1ccc(-c2cc3c(C)nc(N)nc3n([C@H]3CC[C@H](OCCO)CC3)c2=O)cn1,0.889 ± 0.028
